In the library only some 2.3% were active in any assay of this set; here they are far more common.
p53 PUMA act – re-activators of the mutant p53 pathway | SW480 PUMA-promoter luciferase, p53 mutant reactivation | activation, % at 9.98 µM | actives 1.5% (n = 28,000) | AID 624151; in the data active means activation above about 52%
ID4 SMM – ID4 (human) binding | P47928 | small molecule microarray, Flag-ID4 binding, fluorescence F/B | calls only | actives 1.2% (n = 31,000); call rule not given here;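 further: a binder raises fluorescence above local background on the spot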
Target sequence (P47928 whole entry, looked up): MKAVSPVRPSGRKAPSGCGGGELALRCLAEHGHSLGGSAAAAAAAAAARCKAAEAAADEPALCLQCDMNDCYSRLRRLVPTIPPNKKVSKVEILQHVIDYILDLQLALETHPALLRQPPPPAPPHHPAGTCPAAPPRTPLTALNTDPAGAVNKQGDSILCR
* hit, by the source's call.

Cn1cc(CNC(=O)c2cc(-c3ccc(Br)cc3)nc3ccccc23)cn1 was read as p53 PUMA act 36 and ID4 SMM inactive.
`CC1CC(O)CC(C)(C)C1(O)/C=C/C(CO)O[C@@H]1O[C@H](CO)[C@@H](O)[C@H](O)[C@H]1O` (some centres undefined) gave p53 PUMA act 3.
`COc1ccc([N+](=O)[O-])cc1NC(=O)CN(c1ccc(Br)c(C)c1)S(C)(=O)=O` gave p53 PUMA act -6 and ID4 SMM inactive.
For Cc1ccc(NC(=O)COc2ccc(Cl)cc2Br)c([N+](=O)[O-])c1 the results were p53 PUMA act 14 and ID4 SMM inactive.
COc1cccc(NC(=O)N(C)C[C@@H]2Oc3ncc(/C=C/c4ccccc4)cc3C(=O)N([C@H](C)CO)C[C@@H]2C)c1 was read as p53 PUMA act 5 and ID4 SMM active.
Cc1nc2ccccc2n1CC(O)COc1ccccc1Cl (centres undefined) was read as p53 PUMA act -6 and ID4 SMM inactive.
`COc1ccc(OC)c(C(=O)CCC(=O)Nc2ccc(Cl)cc2)c1` gave p53 PUMA act 3 and ID4 SMM inactive.
For O=C1c2c(O)cc(O)c([C@@H]3C(=O)c4c(O)cc(O)cc4O[C@H]3c3ccc(O)cc3)c2O[C@@H](c2ccc(O)cc2)[C@@H]1O the results were p53 PUMA act 14.
COc1ccc(OC)c(NC(=O)c2ccc(C)c(S(=O)(=O)Nc3ccc(C)cc3)c2)c1 was read as p53 PUMA act 1 and ID4 SMM active.
Screening O=C(CC1Sc2ccc(Cl)cc2NC1=O)Nc1ccc([N+](=O)[O-])cc1 (centres undefined) returned p53 PUMA act -16 and ID4 SMM inactive.
Cc1ccc(S(=O)(=O)N(CC(=O)O)c2ccc(C)c(C)c2)cc1 was read as p53 PUMA act 5 and ID4 SMM inactive.
C[C@H](CO)N1C[C@H](C)[C@@H](CN(C)C(=O)Nc2ccccc2F)Oc2cc(-c3ccc(C(=O)N(C)C)cc3)ccc2S1(=O)=O was read as p53 PUMA act -8 and ID4 SMM active.
For O=C1C=C(NCCc2ccccc2)CC(c2ccco2)C1 (centres undefined) the results were p53 PUMA act 45 and ID4 SMM inactive.
Cc1ccc(OCC(=O)Nc2ccc(C)cc2[N+](=O)[O-])c(C)c1 was read as p53 PUMA act 89* and ID4 SMM inactive.
C[C@@H]1CCCCO[C@H](CN(C)C(=O)C2CCCCC2)[C@@H](C)CN([C@@H](C)CO)C(=O)c2cc(NC(=O)c3ccncc3)ccc2O1 was read as p53 PUMA act 4 and ID4 SMM active.
For Cc1ccc(-c2cc3ccccn3c2C(=O)CSc2nnc(C)s2)cc1 the results were p53 PUMA act -3 and ID4 SMM inactive.
`O=C(COc1ccc(Br)cc1Cl)Nc1ccccc1[N+](=O)[O-]` gave p53 PUMA act 39 and ID4 SMM inactive.
Screening Cc1ccc(NC(=O)COc2ccc(Br)cc2C)c([N+](=O)[O-])c1 returned p53 PUMA act 45 and ID4 SMM inactive.
Cc1cc(OCC(=O)Nc2ccccc2-c2nc3ccccc3s2)ccc1Cl was read as p53 PUMA act -8 and ID4 SMM inactive.
`COc1ccccc1C(=O)N1CCN(c2ccc([N+](=O)[O-])c(NCc3cccnc3)c2)CC1` gave p53 PUMA act -10 and ID4 SMM inactive.
`COc1cccc(C(=O)Nc2ccc(NC(=O)C3CCCCC3C(=O)O)cc2)c1` (centres undefined) gave p53 PUMA act -10 and ID4 SMM active.
`C[C@H](CO)N1C[C@H](C)[C@@H](CN(C)S(=O)(=O)c2ccc(Cl)cc2)Oc2ccc(NC(=O)NC3CCCCC3)cc2C1=O` gave p53 PUMA act 0 and ID4 SMM active.
Screening O=C(CSc1nnc(-c2ccccc2F)n1-c1ccc(Cl)cc1)Nc1ccc(F)cc1F returned p53 PUMA act -8 and ID4 SMM inactive.
Screening CCOC(=O)c1cccc(NC(=O)COc2ccc(Br)cc2)c1 returned p53 PUMA act 2 and ID4 SMM inactive.
CCOc1ccc(NC(=O)CSc2nc3ccccc3o2)cc1 was read as p53 PUMA act 44 and ID4 SMM inactive.
Screening COc1cc(CO)ccc1OCC(=O)Nc1ccccc1F returned p53 PUMA act 64* and ID4 SMM inactive.
Screening CNC[C@H]1Oc2ccc(NC(=O)Cc3ccccc3)cc2CC(=O)N([C@H](C)CO)C[C@@H]1C returned p53 PUMA act -5 and ID4 SMM active.
Cc1scc2c1N(C(=O)CN1CCN(C)CC1)c1ccccc1NC2=O was read as p53 PUMA act 0 and ID4 SMM inactive.
`CCCNC(=O)N(C)C[C@H]1Oc2ncc(-c3ccc(C(=O)N(C)C)cc3)cc2C(=O)N([C@H](C)CO)C[C@H]1C` gave p53 PUMA act 4 and ID4 SMM active.
For C[C@@H]1CN([C@H](C)CO)C(=O)Cc2cc(NS(=O)(=O)c3ccccc3)ccc2O[C@H]1CN(C)C(=O)Nc1ccccc1 the results were p53 PUMA act 11 and ID4 SMM inactive.
Screening Cc1ccc(C)c(OCC(=O)Nc2cccc(-c3nc4ccccc4o3)c2)c1 returned p53 PUMA act -4 and ID4 SMM inactive.
`Cc1ccc(NC(=O)CSc2nnc(-c3ccc(C(C)(C)C)cc3)o2)c(C)c1` gave p53 PUMA act -7 and ID4 SMM inactive.
`O=C(c1ccc([N+](=O)[O-])cc1)n1nc(-c2ccc(Cl)cc2)nc1NCc1ccco1` gave p53 PUMA act 128* and ID4 SMM inactive.
Screening Cc1nn2c(-c3cccc(NC(=O)CN4CCOCC4)c3)nnc2c2ccccc12 returned p53 PUMA act 53* and ID4 SMM inactive.
`COc1ccc(C2(CNC(=O)CC#N)CCCC2)cc1OC` gave p53 PUMA act -3 and ID4 SMM inactive.
For CC1OC(OC2C(CO)OC(OC(=O)[C@]34CCC(C)(C)CC3C3=CCC5[C@@]6(C)CC[C@H](OC7OC(C)C(OC8OCC(O)(COC9OCC(O)C(OC%10OCC(OC%11OCC(O)(CO)C%11O)C(O)C%10O)C9O)C8O)C(O)C7O)C(C)(C)C6CC[C@@]5(C)[C@]3(C)CC4)C(O)C2O)C(O)C(O)C1O (some centres undefined) the results were p53 PUMA act -16 and ID4 SMM inactive.
For Cc1noc(C)c1NC(=O)N(C)C[C@@H]1OCCCC[C@@H](C)Oc2ccc(NS(=O)(=O)c3cccs3)cc2C(=O)N([C@H](C)CO)C[C@H]1C the results were p53 PUMA act 3 and ID4 SMM active.
`C[C@@H]1CN([C@@H](C)CO)C(=O)c2cc(/C=C/c3ccccc3)cnc2O[C@H]1CN(C)C(=O)Nc1ccccc1F` gave p53 PUMA act 3 and ID4 SMM active.
Screening O=C(C1c2ccccc2C(=O)N2CCc3ccccc3C12)N1CCCC1 (centres undefined) returned p53 PUMA act 0 and ID4 SMM inactive.
C[C@@H]1CN([C@H](C)CO)C(=O)c2cc(NS(=O)(=O)c3ccccc3)ccc2O[C@@H](C)CCCCO[C@@H]1CN(C)C(=O)c1ccncc1 was read as p53 PUMA act 1 and ID4 SMM active.
For COC(=O)c1cc(Br)ccc1NC(=O)COc1ccc(Cl)cc1C the results were p53 PUMA act 10 and ID4 SMM inactive.
`c1ccc2c(c1)OCC(c1nnc3sc(-c4ccncc4)nn13)O2` (centres undefined) gave p53 PUMA act 4 and ID4 SMM inactive.

From PubChem
